Experimental data: PMC4081100, “A DNA-binding-site landscape and regulatory network analysis for NAC transcription factors in Arabidopsis thaliana”

Experiments:
Assay in all cases: universal protein binding microarray (PBM); transcription factors of Arabidopsis thaliana; high values mean tight binding
[1] = biological target: T1, GST-ANAC092(1-176) (Arabidopsis thaliana, UniProt Q9FKA0 1-176); conditions: protein: recombinant; tags: GST; chain copies: 2; dsDNA, one strand shown
T1 sequence: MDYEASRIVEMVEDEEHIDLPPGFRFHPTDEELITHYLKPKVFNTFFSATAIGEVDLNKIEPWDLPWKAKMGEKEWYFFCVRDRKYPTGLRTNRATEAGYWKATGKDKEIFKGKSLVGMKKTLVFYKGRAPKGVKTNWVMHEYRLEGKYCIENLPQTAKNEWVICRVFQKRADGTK
How it was run: (§1)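 Cells were induced to make GST-tagged NAC-domain, full-length or DNA-binding-domain proteins, and zinc acetate was added for zinc-finger proteins. These proteins were purified on glutathione–Sepharose 4B, quantified by A280 or anti-GST western blot, and applied in duplicate at 200 to 500 nM final to custom all-10-mer Agilent 4 × 180K arrays that primer extension had made double-stranded. Binding is given as the normalised enrichment score (E-score) for scored gapped and ungapped 8-mers.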

[2] = biological target: GST-NTL6(1-168) (Arabidopsis thaliana, UniProt Q9SCK6 1-168); conditions: protein: recombinant; tags: GST; chain copies: 2; dsDNA, one strand shown
Sequence of GST-NTL6(1-168) (Q9SCK6 1-168): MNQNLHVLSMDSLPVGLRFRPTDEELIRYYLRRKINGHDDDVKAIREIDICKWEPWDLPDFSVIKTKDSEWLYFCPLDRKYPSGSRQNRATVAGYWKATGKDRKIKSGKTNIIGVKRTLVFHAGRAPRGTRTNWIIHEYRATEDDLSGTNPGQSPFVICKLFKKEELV
How it was run: as §1

[3] = biological target: T2, GST-ANAC055(1-171) (Arabidopsis thaliana, UniProt Q9LDY8 1-171); conditions: protein: recombinant; tags: GST; chain copies: 2; dsDNA, one strand shown
T2 sequence: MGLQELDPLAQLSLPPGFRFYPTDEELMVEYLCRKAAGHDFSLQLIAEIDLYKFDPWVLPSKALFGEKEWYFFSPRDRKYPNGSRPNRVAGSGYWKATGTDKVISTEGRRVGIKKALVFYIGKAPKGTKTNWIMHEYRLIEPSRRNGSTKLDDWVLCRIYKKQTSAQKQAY
How it was run: as §1

[4] = biological target: T3, GST-ATAF1 NAC domain (Arabidopsis thaliana, UniProt Q39013 7-158); conditions: protein: recombinant; tags: GST; chain copies: 2; dsDNA, one strand shown
T3 sequence: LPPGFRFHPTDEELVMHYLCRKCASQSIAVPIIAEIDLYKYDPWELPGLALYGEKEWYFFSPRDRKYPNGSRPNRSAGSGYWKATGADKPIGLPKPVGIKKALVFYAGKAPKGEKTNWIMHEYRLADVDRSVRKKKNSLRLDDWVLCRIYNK
How it was run: as §1

[5] = biological target: T4, GST-ANAC092(1-285) full length (Arabidopsis thaliana, UniProt Q9FKA0 1-285); conditions: protein: recombinant; tags: GST; chain copies: 2; dsDNA, one strand shown
T4 sequence: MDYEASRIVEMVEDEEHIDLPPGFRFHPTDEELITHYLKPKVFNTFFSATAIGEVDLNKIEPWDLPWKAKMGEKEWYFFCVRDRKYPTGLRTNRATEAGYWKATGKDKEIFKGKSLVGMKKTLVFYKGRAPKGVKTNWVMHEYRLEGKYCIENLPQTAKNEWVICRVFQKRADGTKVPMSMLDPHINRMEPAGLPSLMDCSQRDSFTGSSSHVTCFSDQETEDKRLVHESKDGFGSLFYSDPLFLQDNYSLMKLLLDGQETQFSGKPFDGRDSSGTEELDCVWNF
How it was run: as §1

[6] = biological target: T5, GST-NST2(1-184) (Arabidopsis thaliana, UniProt Q9M274 1-184); conditions: protein: recombinant; tags: GST; chain copies: 2; dsDNA, one strand shown
T5 sequence: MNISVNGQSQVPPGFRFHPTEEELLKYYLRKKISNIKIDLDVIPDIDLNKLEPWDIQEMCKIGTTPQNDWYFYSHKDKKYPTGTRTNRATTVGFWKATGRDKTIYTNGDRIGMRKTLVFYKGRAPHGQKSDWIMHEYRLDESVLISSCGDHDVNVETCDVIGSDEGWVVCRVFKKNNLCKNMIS
How it was run: as §1

[7] = biological target: T6, GST-NTL8 NAC domain (Arabidopsis thaliana, UniProt Q9XIN7 14-156); conditions: protein: recombinant; tags: GST; chain copies: 2; dsDNA, one strand shown
T6 sequence: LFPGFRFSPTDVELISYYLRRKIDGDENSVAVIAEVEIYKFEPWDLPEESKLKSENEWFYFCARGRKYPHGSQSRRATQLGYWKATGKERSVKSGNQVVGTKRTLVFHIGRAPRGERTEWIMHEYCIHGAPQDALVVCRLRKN
How it was run: as §1

[8] = biological target: T7, GST-SND1(1-203) (Arabidopsis thaliana, UniProt Q9LPI7 1-203); conditions: protein: recombinant; tags: GST; chain copies: 2; dsDNA, one strand shown
T7 sequence: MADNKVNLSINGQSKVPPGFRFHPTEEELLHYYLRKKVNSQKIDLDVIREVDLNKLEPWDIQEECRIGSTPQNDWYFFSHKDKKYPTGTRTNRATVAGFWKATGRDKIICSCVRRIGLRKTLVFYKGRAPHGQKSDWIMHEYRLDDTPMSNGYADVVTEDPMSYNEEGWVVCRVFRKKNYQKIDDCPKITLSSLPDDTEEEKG
How it was run: as §1

[9] = biological target: T8, GST-VND3 NAC domain (Arabidopsis thaliana, UniProt Q9FH59 12-162); conditions: protein: recombinant; tags: GST; chain copies: 2; dsDNA, one strand shown
T8 sequence: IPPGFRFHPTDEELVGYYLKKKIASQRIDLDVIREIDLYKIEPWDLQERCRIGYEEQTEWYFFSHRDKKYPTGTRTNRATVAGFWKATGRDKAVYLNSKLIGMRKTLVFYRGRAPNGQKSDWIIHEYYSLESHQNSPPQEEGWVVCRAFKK
How it was run: as §1

[10] = biological target: T9, GST-VND7 NAC domain (Arabidopsis thaliana, UniProt Q9C8W9 9-158); conditions: protein: recombinant; tags: GST; chain copies: 2; dsDNA, one strand shown
T9 sequence: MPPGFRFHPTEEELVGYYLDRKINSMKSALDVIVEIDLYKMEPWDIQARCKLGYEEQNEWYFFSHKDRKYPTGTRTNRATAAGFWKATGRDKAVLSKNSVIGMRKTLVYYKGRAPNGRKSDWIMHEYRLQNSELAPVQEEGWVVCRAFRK
How it was run: as §1

[11] = biological target: GST-WRKY1(266-371) (Arabidopsis thaliana, UniProt Q9SI37 266-371); conditions: protein: recombinant; tags: GST; dsDNA, one strand shown
Sequence of GST-WRKY1(266-371) (Q9SI37 266-371): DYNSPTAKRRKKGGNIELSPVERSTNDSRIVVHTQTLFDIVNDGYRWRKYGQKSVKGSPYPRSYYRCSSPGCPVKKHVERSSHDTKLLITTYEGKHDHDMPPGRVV
How it was run: as §1

[12] = biological target: T10, GST-ANAC019 NAC domain (Arabidopsis thaliana, UniProt Q9C932 14-162); conditions: protein: recombinant; tags: GST; chain copies: 2; dsDNA, one strand shown
T10 sequence: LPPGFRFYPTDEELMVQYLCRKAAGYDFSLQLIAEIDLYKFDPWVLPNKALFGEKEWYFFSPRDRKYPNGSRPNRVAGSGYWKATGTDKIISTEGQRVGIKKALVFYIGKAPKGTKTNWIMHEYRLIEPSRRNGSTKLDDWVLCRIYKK
How it was run: as §1

[13] = biological target: T11, GST-NAP(1-166) (Arabidopsis thaliana, UniProt O49255 1-166); conditions: protein: recombinant; tags: GST; chain copies: 2; dsDNA, one strand shown
T11 sequence: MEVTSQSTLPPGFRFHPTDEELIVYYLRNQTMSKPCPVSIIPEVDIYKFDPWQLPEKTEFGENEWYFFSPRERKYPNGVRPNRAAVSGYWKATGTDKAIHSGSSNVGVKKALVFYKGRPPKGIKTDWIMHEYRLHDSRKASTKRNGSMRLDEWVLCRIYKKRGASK
How it was run: as §1

Row | Sequence | binding signal [1] [E-score] | binding signal [2] [E-score] | binding signal [3] [E-score] | binding signal [4] [E-score] | binding signal [5] [E-score] | binding signal [6] [E-score] | binding signal [7] [E-score] | binding signal [8] [E-score] | binding signal [9] [E-score] | binding signal [10] [E-score] | binding signal [11] [E-score] | binding signal [12] [E-score] | binding signal [13] [E-score]
1 | ATAAGTAA | 0.318 | 0.434 | 0.181 | 0.246 | 0.363 | 0.29 | 0.167 | 0.311 | 0.264 | 0.18 | 0.142 | – | –
2 | ATGACGTG | 0.458 | – | 0.366 | 0.317 | 0.463 | 0.258 | – | 0.326 | 0.366 | 0.322 | 0.0849 | 0.311 | 0.36
3 | CAAGGAAA | 0.231 | 0.31 | 0.147 | 0.167 | 0.241 | 0.189 | 0.46 | 0.242 | 0.202 | 0.181 | 0.0889 | 0.165 | 0.0952
4 | GTCAACAC | 0.238 | – | 0.173 | 0.092 | 0.23 | 0.134 | – | 0.134 | 0.133 | 0.154 | 0.478 | 0.138 | 0.163
5 | ATTACTTC | 0.31 | 0.415 | 0.223 | 0.176 | 0.34 | 0.267 | 0.406 | 0.347 | 0.208 | 0.14 | 0.097 | 0.168 | –
6 | AAGTAATA | 0.31 | 0.428 | 0.215 | 0.207 | 0.327 | 0.274 | 0.211 | 0.294 | 0.216 | 0.136 | 0.074 | – | 0.14
7 | ATTACGTC | 0.366 | – | 0.353 | 0.356 | 0.405 | 0.333 | – | 0.432 | 0.37 | 0.357 | 0.0595 | 0.329 | 0.376
8 | GTCGCGTA | 0.307 | 0.0763 | – | 0.195 | 0.414 | 0.109 | – | 0.422 | 0.102 | 0.233 | 0.145 | – | 0.171
9 | ACACGTCA | 0.484 | – | 0.402 | 0.382 | 0.487 | 0.316 | – | 0.352 | 0.395 | 0.447 | 0.251 | 0.436 | 0.431
10 | GCGTGCAC | 0.372 | – | 0.158 | 0.154 | 0.415 | 0.169 | – | 0.198 | 0.16 | 0.216 | 0.0555 | 0.255 | 0.145
11 | AAACGTGT | 0.424 | 0.0946 | 0.33 | 0.339 | 0.435 | 0.275 | – | 0.214 | 0.328 | 0.306 | – | 0.269 | 0.249
12 | ACACTCAA | 0.425 | – | 0.174 | 0.17 | 0.448 | 0.184 | 0.0774 | 0.264 | 0.092 | 0.185 | 0.133 | 0.116 | 0.07
13 | AATACGCA | 0.411 | 0.109 | 0.293 | 0.142 | 0.431 | 0.206 | – | 0.356 | 0.314 | 0.259 | – | 0.196 | 0.221
14 | ACGTAATC | 0.464 | 0.0901 | 0.411 | 0.38 | 0.462 | 0.356 | – | 0.424 | 0.427 | 0.44 | – | 0.453 | 0.443
